Compounds with a hit are over-represented: about 15% of the library has one in this group of screens.
HCV inh = blocks hepatitis C virus; Huh7.5.1 HCVcc-Cre infection, luciferase reporter, 44 h; Potency, µM (top dose mostly 41.8 µM), hits mostly inhibitors; actives 3.4% (n = 340,000); AID 651820
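Cells (1,000/well) were plated 4 h before compound, then infected with HCVcc-Cre virus (~0.5 moi). After 44 h further culture, infection was read as luciferase luminescence following a 15 min substrate incubation at room temperature.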
HCMV inh = human cytomegalovirus inhibition. actives 4.5% (n = 410,000). AID 1259415. HFF cells, HCMV-luciferase reporter, 72 h; active compounds read low. activity change, negative = inhibition, % at 57.5 µM; in the data active = activity change below about -60%; inconclusive = no clear call, values can overlap the other calls; inactive = above about -39%
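Inhibition of viral replication was scored as loss of reporter luminescence in HFFs infected with HCMV-luciferase (MOI 1 PFU/cell) for 72 h; compounds tested at 2 doses, normalized to buffer and Salinomycin controls.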
Pf growth 96h = P. falciparum growth inhibition at 96 hour, primary screen for plastid delayed-death inhibitors | AID 504834 | P. falciparum luciferase reporter growth, 96 h | Potency, µM (highest dose often 28.7 µM), hits mostly inhibitors | actives 6.9% (n = 320,000)
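Cell-based qHTS: luciferase-tagged P. falciparum in erythrocytes (2% hematocrit, 0.05% parasitemia final) incubated with compounds for 96 hours, 37 C, 5% CO2; luciferase detection reagent then added and luminescence measured.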
SARS PLpro yeast = SARS-CoV PLP inhibition in yeast | actives 0.19% (n = 330,000) | S. cerevisiae expressing SARS-CoV PLpro, growth rescue | Potency, µM (titrated, usually from 32.9 µM), most hits filed as activators; calls by dose curve; note: nearly all actives have a fitted effect of over 55% in size
Sm TGR block = S. mansoni TGR enzyme inhibition; purified TGR, DTNB reduction, TNB absorbance 405 nm; actives 3% (n = 360,000); AID 485364; Q962Y6; Potency, µM (top dose mostly 114 µM), usual class: inhibitors; note: nearly all actives have a fitted effect of over 60% in size
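TGR 20 nM + NADPH 100 uM (dispensed conc.), cpd preinc 15 min RT; start with NADPH (500 uM addition) then DTNB (15 mM addition). Kinetic TNB absorbance, 405 nm filter. Four-parameter Hill fit across titration.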
Pf growth 48h = P. falciparum growth inhibition at 48 hours (one generation); P. falciparum luciferase growth in erythrocytes, 48 h; Potency, µM (series often up to 28.7 µM), actives largely listed as inhibitors; actives 5.9% (n = 310,000); AID 504832
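A one-generation exposure of luciferase-tagged malaria parasites in RPMI 1640/Albumax erythrocyte culture, 37 C and 5% CO2. Inhibition is inferred from decreased luminescence after adding detection reagent.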
A number is an active result. Unless noted, calls come from the whole dose curve; as a rule, active = well fitted curve in the direction sought with a large enough effect; inconclusive = small, poorly fitted or top-dose-only effect, or another doubt; inactive = no such curve, though single readings can be large; an effect the other way counts as inactive or inconclusive.

O=C(NCc1ccco1)c1sc2cc(F)ccc2c1Cl was read as HCV inh inactive, HCMV inh inconclusive, Pf growth 96h 14.7µM, SARS PLpro yeast inactive, Sm TGR block inconclusive and Pf growth 48h inactive.
Screening COc1ccccc1OCc1nc(C#N)c(NCc2ccc(C)cc2)o1 returned HCMV inh inactive and Sm TGR block inactive.
O=c1cc(N2CCCCC2)c(-c2ccccc2)nn1Cc1ccc(F)cc1 was read as HCV inh inconclusive, HCMV inh inconclusive, Pf growth 96h 13µM, SARS PLpro yeast inactive, Sm TGR block inactive and Pf growth 48h inconclusive.
Screening O=C(Nc1ccccc1C(=O)OCc1cc(=O)n2c3c(sc2n1)CCCC3)c1ccccc1 returned HCMV inh -83.2 and Sm TGR block inactive.
Screening O=C(c1ccc2c(=O)n(Cc3ccco3)c(=S)[nH]c2c1)N1CCN(c2ccccc2)CC1 returned HCV inh inconclusive, HCMV inh inactive, Pf growth 96h 11.7µM, SARS PLpro yeast inactive, Sm TGR block inactive and Pf growth 48h inactive.
`Cc1ccc(Cn2c(C(=O)O)c(CNCc3cccs3)c3ccc(C)cc32)cc1` gave HCMV inh inactive and Sm TGR block inactive.
`Cn1c(CC(=O)Nc2ccccc2C(F)(F)F)c(Sc2ccccc2)c2ccccc21` gave HCV inh inactive, HCMV inh inactive, Pf growth 96h inactive, SARS PLpro yeast inactive, Sm TGR block inactive and Pf growth 48h 15µM.
Screening Cc1c(C(=O)N2CCCCC2)c(S(=O)(=O)Nc2ccc(F)cc2F)c(C)n1C returned HCV inh inactive, HCMV inh inactive, Pf growth 96h inconclusive, SARS PLpro yeast inactive, Sm TGR block inactive and Pf growth 48h inactive.
CCOc1ccc(CCNC(=O)c2cn(C)c3ccc(S(=O)(=O)N4CCOCC4)cc3c2=O)cc1OCC was read as HCV inh inactive, HCMV inh inactive, Pf growth 96h inconclusive, SARS PLpro yeast inactive, Sm TGR block inactive and Pf growth 48h 12µM.
`COc1cccc2cc(C(=O)C3=C(O)C(=O)N(CCN4CCOCC4)C3c3cccc(Cl)c3)oc12` (stereo not given) gave HCV inh inactive, Pf growth 96h inactive, SARS PLpro yeast inactive, Sm TGR block inactive and Pf growth 48h inactive.
`CCOc1cccc(CC(=O)N2CCc3c([nH]c4ccc(OC)cc34)C2c2ccc(F)cc2)c1OCC` (stereo not given) gave HCMV inh inactive and Sm TGR block inactive.
COC(=O)c1ccccc1-n1c(CCC(=O)O)ccc1-c1ccc(F)cc1 was read as HCV inh inactive, HCMV inh inactive, Pf growth 96h inactive, SARS PLpro yeast inactive, Sm TGR block inconclusive and Pf growth 48h inactive.
N#Cc1ccc(NC(=O)COC(=O)C2CCC2)cc1 was read as HCMV inh inactive.
For O=C(Nc1ccc2nc3n(c(=O)c2c1)CCCC3)c1ccccc1F the results were HCV inh inactive, HCMV inh inactive, Pf growth 96h inconclusive, SARS PLpro yeast inactive, Sm TGR block inactive and Pf growth 48h inactive.
`Cc1ccc(S(=O)(=O)N2CCSC2c2ccco2)cc1` (stereo not given) gave HCV inh inactive, HCMV inh inactive, Pf growth 96h inconclusive, SARS PLpro yeast inactive, Sm TGR block 45µM and Pf growth 48h inactive.
O=C(NCCC1CCCCN1S(=O)(=O)c1ccc(F)cc1)C(=O)NCC1CCCO1 (stereo not given) was read as HCV inh inactive, HCMV inh inactive, Pf growth 96h inactive, SARS PLpro yeast inactive, Sm TGR block inactive and Pf growth 48h inactive.
`CCC(=O)N1CCN(c2ccc(NC(=O)c3ccc([N+](=O)[O-])o3)cc2)CC1` gave HCV inh inconclusive, HCMV inh -98.3, Pf growth 96h inactive, SARS PLpro yeast inactive, Sm TGR block 28.2µM and Pf growth 48h 10.4µM.
Screening CN(C(=O)c1ccc(NC(=O)Cc2cccc(NC(=O)C3CCCN(C(=O)C4CCCC4)C3)c2)cc1)C1CCCC1 (stereo not given) returned HCV inh inactive, HCMV inh inactive, Pf growth 96h 3.7µM, SARS PLpro yeast inactive, Sm TGR block inactive and Pf growth 48h 11.7µM.
For COc1cc2c(cc1OC)C(c1ccc(Cl)cc1)CC(=O)N2 (stereo not given) the results were HCV inh inactive, HCMV inh inactive, Pf growth 96h inconclusive, SARS PLpro yeast inactive, Sm TGR block inactive and Pf growth 48h inactive.

Bioassay records from PubChem.
